Source: PubChem BioAssay AID602387 (Sanford-Burnham Center for Chemical Genomics, 2012)
Screen size: about 2,300 compounds; about 30 (1%) were called active.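 Rule for the calls: active = activation of at least 30% at 10 µM; inactive = the rest.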 These entries were drawn from the full list.

Assay: spectral interference with molecular beacon fluorescence, confirmation, artefact control for DNMT1 inhibitor project, biochemical, fluorescent molecular beacon, single concentration (AID 602387);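 note: DNMT1 catalytic domain with a HinP1I cleavage step and a FAM/dabcyl DNA beacon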
Details: DNMT1 molecular beacon spectral interference counterscreen, fluorescence 485/520; at 10 µM; active compounds read high

Compound | activation (fluorescence interference)
Cc1nnc(N/N=C/c2cccs2)[nH]c1=O | 1.29% (inactive)
COc1ccc(CC(=O)Nc2ccc(-c3nnc(-c4ccc(C)cc4)o3)cc2)cc1 | -5.84% (inactive)
C=C(C)C(=O)Nc1cccc(C2=NOC3(C2)C[C@H](C(N)=O)N(C(=O)C(c2ccccc2)c2ccccc2)C3)c1 (stereo partly drawn) | -0.25% (inactive)
c1ccc2cc3c(NCCN4CCOCC4)ccnc3cc2c1 | -0.48% (inactive)
Nc1cc2c(cc1Br)-c1ccc(F)cc1C2=O | -1.05% (inactive)
COc1ccc(OC)c(NC(=O)c2cc(-c3cc(F)ccc3OCC3CCCO3)n[nH]2)c1 (stereo not drawn) | 7.7% (inactive)
O=C(COC(=O)CCC(=O)c1cccs1)NCc1ccco1 | 2.99% (inactive)
O=c1[nH]c(/C=C/c2cccc(Br)c2)nc2ccccc12 | -5.42% (inactive)
O=C(NNc1ccccn1)c1ccc(Cl)nc1 | 1.8% (inactive)
NNc1cccc(C=Cc2ccccc2)cc1=O | -0.89% (inactive)
O=C(COC(=O)c1ccc(F)cc1F)Nc1ncccn1 | 3.67% (inactive)
O=C(Cn1nnc(-c2ccccc2)n1)N/N=C/c1ccc(-c2ccc(Cl)cc2)o1 | 3.12% (inactive)
CC(Oc1ccccc1)C(=O)Nc1oc(-c2ccco2)c(-c2ccco2)c1C#N (stereo not drawn) | 0.87% (inactive)
CCOC(=O)c1cccc(NC(=O)C2CCCN(S(=O)(=O)c3cnc[nH]3)C2)c1 (stereo not drawn) | 2.94% (inactive)
O/N=C1\CC2(Cc3nonc31)OCCO2 | 2.87% (inactive)
Cc1ccc(Cc2cncc(O)c2)cc1S(=O)(=O)O | 5.41% (inactive)
COc1ccc(OCC(=O)NNC(=O)c2ccc(-c3ccccc3)cc2)cc1 | 1.59% (inactive)
CC1CN(C(=O)c2ccccc2NS(=O)(=O)c2cccc([N+](=O)[O-])c2)CC(C)O1 (stereo not drawn) | 1.08% (inactive)
COc1ccc(NC(=O)CN(C)C(=O)c2cc(C3CC3)nn2-c2ccccc2)cc1 | 0.09% (inactive)
O=C1CCCC(O)=C1C=NCCc1ccccc1 | 5.41% (inactive)

Compound | activation (fluorescence interference)
O=C(c1cccs1)N1CCC(c2nc3ccccc3s2)CC1 | 4.65% (inactive)
CC(=O)c1ccc(NC(=O)c2ccc3c(Cl)c4c(nc3c2)CCCC4)cc1 | -4.05% (inactive)
NC(CSC(c1ccccc1)(c1ccccc1)c1ccc(-c2ccccc2)cc1)C(=O)O (stereo not drawn) | 5.09% (inactive)
CCCCNC(=O)CCn1c(=O)c2ccccc2n(Cc2cc(C)ccc2C)c1=O | 1.75% (inactive)
NC1=CC(=O)C(=O)c2cccnc21 | 34.8% (active)
COc1cccc(C(=O)Nc2ccc(N3CCCC3)cc2)c1 | 5.04% (inactive)
Cc1ccc(N=C2NC(=O)/C(=C/C=C/c3ccco3)S2)cc1C | -1.63% (inactive)
COc1ccc(C(=O)/C=C/c2ccc(-c3ccccc3)cc2)cc1CSCC(=O)O | -0.97% (inactive)
Cc1cc2nc(-c3ccco3)c(Cc3cccc(F)c3)n2c(C)c1Br | 0.96% (inactive)
Cc1onc(-c2ccccc2)c1C(=O)Nc1ccccc1C#N | 3.12% (inactive)
O=C(CSc1nc2ccccc2c(=O)[nH]1)Nc1nc(-c2ccc(Br)cc2)cs1 | 1.36% (inactive)
CCOc1ccc(CN2CCC(n3nccc3NC(=O)C3CC3)CC2)cc1CO | 3.5% (inactive)
CCOC(=O)C(NC(=O)CC(C)C)(Nc1sc2c(c1C(N)=O)CCCC2)C(F)(F)F (stereo not drawn) | 6.15% (inactive)
O=C(COC(=O)c1ccccc1O)NCc1ccco1 | 6.37% (inactive)
CC1(C(=O)NS(=O)(=O)c2ccccc2)CCN1C(=O)C/C=C/c1ccccc1 (stereo not drawn) | -0.14% (inactive)
CCOc1ccccc1/C=c1\sc2nc(-c3ccco3)nn2c1=O | 3.15% (inactive)
C=CCn1c(=NC(=O)c2ccc(S(=O)(=O)N3CCCC3)cc2)sc2cc(NC(C)=O)ccc21 | -2.75% (inactive)
CCNC(=O)C1CCCN(C(=O)c2cc(F)ccc2C)CC1 (stereo not drawn) | 5% (inactive)
CC1(C)Cc2nc3sc4c(SCC(=O)NC(c5ccccc5)c5ccccc5)ncnc4c3cc2CO1 | 1.08% (inactive)
O=C(COc1ccc(/C=N/NC(=O)c2ccc(O)cc2)cc1)Nc1ccc([N+](=O)[O-])cc1 | -12.5% (inactive)

Compound | activation (fluorescence interference)
COc1ccc(Cl)cc1NC(=O)CCS(=O)(=O)c1ccc(Br)cc1 | 3.16% (inactive)
Cc1ccc2[nH]c(=O)c(-c3nc4c(C)cccn4c3NCc3ccco3)cc2c1 | -3.31% (inactive)
Cc1cc(O)c(C(=O)/C=C/c2c(F)c(F)c(F)c(F)c2F)c(=O)o1 | 6.03% (inactive)
CCOc1cc(CN2CCCC(CO)(Cc3ccc(F)cc3F)C2)ccc1OC (stereo not drawn) | 4.08% (inactive)
O=C(Nc1nc(-c2ccco2)c(-c2ccco2)s1)c1ccco1 | 6.11% (inactive)
CCN(C(=O)CSc1nc(N)cc(=O)[nH]1)C1CCS(=O)(=O)C1 (stereo not drawn) | 2.08% (inactive)
CCCCCCc1cc2cc(-c3nnc(-c4ccccc4)o3)c(=O)oc2cc1O | -8.15% (inactive)
CCOC(=O)/C(C#N)=C/c1ccc(OCC(=O)Nc2ccccc2)c(OC)c1 | 6.65% (inactive)
COc1ccc(/C=C2\SC(=N)N(c3ccc(F)cc3)C2=O)cc1 | 2.19% (inactive)
c1ccc2cc3[nH]c(CN4CCCCC4)nc3cc2c1 | 5.49% (inactive)
COC(=O)CCCCC1=CCC2C(=O)C=C(O)C2C1 (stereo not drawn) | 10.1% (inactive)
O=C(COc1ccc([N+](=O)[O-])cc1)Nc1ccc(N2CCCC2)cc1 | 4.14% (inactive)
O=C(COC(=O)/C=C/c1cn(-c2ccccc2)nc1-c1cccnc1)Nc1ccc(Cl)cc1Cl | -2.13% (inactive)
COc1ccc(CC(=O)Nc2ccc(-c3nnc(-c4ccccc4)o3)cc2)cc1 | -2.31% (inactive)
COc1ccc(Br)cc1/C=N/Nc1ccc(S(=O)(=O)Nc2ccccc2C(=O)O)cc1[N+](=O)[O-] | -9.44% (inactive)
COc1ccc(Cc2nnc(NC(=O)Cc3cccs3)s2)cc1 | -0.3% (inactive)
CC(C)(C)N(Cc1ccccc1)C(=O)c1ccncc1 | 4.75% (inactive)
COc1ccc(-n2c(SCC(=O)Nc3sc4c(c3C#N)CCCC4)nnc2-c2ccc(O)cc2)cc1 | 1.12% (inactive)
